Measurements from PubChem BioAssay AID1376 (SRMLSC, 2008).
The whole screen tested about 220,000 compounds, of which about 530 (0.24%) were called active. Cut-off read from the data, not from the text of the source: active = inhibition above about 13%; inconclusive = no clear call, values can overlap the other calls; inactive = below that. This excerpt belongs to a sample that is enriched for actives. Potency and affinity values are given separately.

Molecular target: Bifunctional protein GlmU (Mycobacterium tuberculosis (strain ATCC 25618 / H37Rv)) (UniProt P9WMN3)
Experiment: inhibition of mycobacterial GlmU enzyme – biochemical, glucosamine-1-phosphate acetyltransferase (AID 1376);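 note: 0% = complete reaction with vehicle and 100% = reaction without substrate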
Settings: M. tuberculosis GlmU acetyltransferase enzyme assay; hits give high values;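 tested at 30 µM in the primary screen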

Sequence of Bifunctional protein GlmU (Mycobacterium tuberculosis (strain ATCC 25618 / H37Rv)) (P9WMN3 whole entry, looked up): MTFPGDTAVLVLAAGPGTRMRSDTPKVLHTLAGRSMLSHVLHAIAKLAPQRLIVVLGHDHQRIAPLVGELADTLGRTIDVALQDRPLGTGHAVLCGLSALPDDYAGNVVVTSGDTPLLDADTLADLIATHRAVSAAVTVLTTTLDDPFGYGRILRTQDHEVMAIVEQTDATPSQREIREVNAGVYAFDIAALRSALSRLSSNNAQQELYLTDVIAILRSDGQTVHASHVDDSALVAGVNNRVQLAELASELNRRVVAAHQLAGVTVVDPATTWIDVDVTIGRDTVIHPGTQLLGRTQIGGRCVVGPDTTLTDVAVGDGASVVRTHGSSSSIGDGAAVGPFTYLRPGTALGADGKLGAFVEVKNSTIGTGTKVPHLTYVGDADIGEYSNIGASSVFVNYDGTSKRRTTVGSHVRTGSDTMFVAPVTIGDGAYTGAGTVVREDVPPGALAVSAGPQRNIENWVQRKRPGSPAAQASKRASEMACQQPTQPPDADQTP

Row | SMILES | inhibition
1 | Cc1cccc(S(=O)(=O)Nc2cccc3c2C(=O)c2ccccc2-3)c1 | 2.87% (inactive)
2 | CCCCOc1nc2ccccc2nc1C(C#N)S(=O)(=O)c1ccccc1 (stereo not drawn) | 3.84% (inactive)
3 | Cc1ccc(N2C(=O)NC(=O)/C(=C/c3ccc(-c4ccc(C(=O)O)c(Cl)c4)o3)C2=O)cc1 | 6.82% (inactive)
4 | O=C1CCCC(O)=C1N=Nc1ccc(Cl)c(Cl)c1 | 0.41% (inactive)
5 | Cc1ccc(N/C=C(/C#N)c2ccsc2)cc1 | 1.11% (inactive)
6 | CN(CCC1CCOCC1)Cc1nc(Cc2ccccc2F)no1 | 3.72% (inactive)
7 | Cc1ccc(NC(=O)COC(=O)Cn2cnc3ccccc32)c([N+](=O)[O-])c1 | -0.59% (inactive)
8 | COc1cc2c(cc1NS(=O)(=O)N1CCCC1)oc1ccccc12 | 1.9% (inactive)
9 | CC(C)N1CCC(N2CCN(Cc3ccc4nsnc4c3)CC2CCO)CC1 (stereo not drawn) | -6.91% (inactive)
10 | Cc1ccc(SC(C)c2nc(-c3cccnc3)no2)cc1 (stereo not drawn) | -3.18% (inactive)
11 | COc1ccc(OCC(=O)c2c(O)c3ccccc3oc2=O)cc1 | 13.8% (active)
12 | Cc1ccc(N2C(=O)c3ccccc3C2C(=O)c2cc(C)ccc2O)cc1 (stereo not drawn) | -7.05% (inactive)
13 | COc1ccc(-c2c3c(=O)n(C)c(=O)n(C)c3cn2-c2cccc(OC)c2)cc1 | 14% (active)
14 | CC1(C)CC(=O)C(C=Nc2ccc(Cl)cn2)=C(O)C1 | 13.9% (active)
15 | O=C(C(=S)N1CCOCC1)c1c[nH]c2ccccc12 | -1.14% (inactive)
16 | CC(=O)Oc1cccc(N2C(=O)c3ccccc3C2=O)c1 | -6.78% (inactive)
17 | Cc1ccc(SC(C)c2nc(-c3ccncc3)no2)cc1 (stereo not drawn) | 5.19% (inactive)
18 | CN(C)c1ccc(/C=C/c2ccc3c4ccccc4ccc3[n+]2-c2ccccc2)cc1 | 41% (active)
19 | O=C1CN=C(c2ccc(F)cc2)c2oc3ccccc3c2N1 | 0.53% (inactive)
20 | N#Cc1cccc(N=c2ssnc2Cl)c1 | -3.05% (inactive)
21 | Cc1cc(NC(=O)Cc2ccccc2)c2ccccc2n1 | -0.11% (inactive)

Row | SMILES | inhibition
22 | O=C(Cc1cc(=O)[nH][nH]1)N/N=C/C=C/c1ccccc1 | 3.75% (inactive)
23 | CNc1c([N+](=O)[O-])cnn1-c1ccc(C)cc1 | 5.02% (inactive)
24 | Cc1cc(C)n(-c2nc(C)nc(NCc3ccccc3)n2)n1 | -4.13% (inactive)
25 | CC(C)Oc1ccc(C2CCC(=O)NC2=O)cc1 (stereo not drawn) | 13.8% (active)
26 | O=C1OC(c2cccs2)=N/C1=C\c1ccc(-c2ccccc2Cl)o1 | 7.66% (inactive)
27 | Cc1ccc(NC(=S)N/N=C2\CC(C)(C)Oc3ccc(O)cc32)cc1 | 0.56% (inactive)
28 | O=C(CCC(=O)c1ccc(Oc2ccccc2)cc1)Nc1cccc(Cl)c1 | 3.77% (inactive)
29 | CC(C)CCN1CCN(CC(c2ccccc2)c2ccccc2)CC1CCO (stereo not drawn) | 14% (active)
30 | COC(=O)CC1C(=O)NCCN1C(=O)CSc1nnnn1-c1ccc(OC)cc1 (stereo not drawn) | -2.52% (inactive)
31 | Nc1c(C(=O)Nc2nc3ccccc3s2)sc2nc(-c3cccs3)ccc12 | -1.14% (inactive)
32 | Cc1cc(C)c2c(=O)n(CC(=O)NC3CCCC3)sc2n1 | 15% (active)
33 | O=C1CC(NCc2ccccc2)C(=O)N1c1ccc(F)cc1 (stereo not drawn) | -3.58% (inactive)
34 | CCN(CC)CCN(Cc1cc2cc3c(cc2[nH]c1=O)OCCO3)C(=O)NC1CCCCC1 | 4.4% (inactive)
35 | Cn1cccc1/C=C1\SC(=S)N(NC(=O)c2ccccc2O)C1=O | 0.05% (inactive)
36 | COc1cc(N=c2ssnc2Cl)cc(OC)c1OC | 14.1% (active)
37 | O=C1c2cccc(O)c2C(=O)c2c(O)cccc21 | 6.42% (inactive)
38 | Cc1ccc(-c2csc3ncnc(OCC(=O)NC(=O)NCc4ccco4)c23)cc1 | 2.74% (inactive)
39 | Cc1cccc(N2CCN(C(=O)N3CCCCC3)CC2)c1C | 4.08% (inactive)
40 | Cc1cnc(C)c(N2CCC(C(=O)NCc3cccs3)CC2)n1 | 2.06% (inactive)
41 | CCCn1c(SCc2ccon2)nc2ccccc2c1=O | 1.08% (inactive)
42 | Cc1ncc(S(=O)(=O)c2ccccc2)c(-c2ccccc2Cl)n1 | 4.86% (inactive)

Row | SMILES | inhibition
43 | O=C(CSc1nc2ccccc2n1CCc1ccccc1)NC1CC1 | 0.08% (inactive)
44 | CCN(CC)S(=O)(=O)c1ccc(N2CCOCC2)c(NC(=O)CC(C)(C)C)c1 | 11.6% (inactive)
45 | C=CCN1C(=O)/C(=C/c2cccs2)C(=O)NC1=S | 4.18% (inactive)
46 | C/C(=N\NC(=O)c1cccc(Cl)c1)c1cccc(NC(=O)c2ccco2)c1 | 4.79% (inactive)
47 | Clc1ccc(Cn2nc(-c3ccccc3)nc2-c2ccccc2)cc1 | 7.14% (inactive)
48 | N#Cc1nc(Cc2cccc3ccccc23)oc1N1CCC(C(N)=O)CC1 | 1.98% (inactive)
49 | O=C1CCCC(O)=C1N=Nc1ccc2c(c1)OCO2 | 1.81% (inactive)
50 | O=S1(=O)c2ccccc2N=NN1Cc1ccc(Cl)cc1 | 8.76% (inactive)
51 | O=C(NNS(=O)(=O)c1ccc(Cl)cc1)c1sccc1-n1cccc1 | -3.47% (inactive)
52 | COc1cc(C(=O)Oc2ccc3c(c2)OCC3=O)cc(OC)c1OC | 1.2% (inactive)
53 | CC(=O)NC1(C(F)(F)F)C(=O)Nc2c1c(=O)[nH]c(=O)n2CCc1ccccc1 (stereo not drawn) | 1.88% (inactive)
54 | CCn1cc(CNCc2cn[nH]c2-c2cc3ccccc3o2)cn1 | 1.28% (inactive)
55 | Cc1ccc(C)c2[nH]c(=O)c(CN(Cc3ccc4c(c3)OCO4)Cc3nnnn3Cc3ccco3)cc12 | 2.41% (inactive)
56 | CNC(=O)c1ncoc1-c1ccc(Cl)cc1 | -1.29% (inactive)
57 | Cc1ccccc1-c1nnc(SCC#N)o1 | 5.25% (inactive)
58 | O=C(O)C1CCCCC1C(=O)Nc1ccccc1Cl (stereo not drawn) | -0.88% (inactive)
59 | CC1CCN(c2nncc3ccccc23)CC1 | 31.2% (active)
60 | O=C(NCc1ccc2c(c1)OCO2)c1cc(-c2ccc(Cl)cc2Cl)on1 | -0.34% (inactive)
61 | CCC(C)OC(=O)C[N+](C)(C)CCOC1CC2CCC1(C)C2(C)C (stereo not drawn) | -2.89% (inactive)
62 | O=[N+]([O-])c1ccc2c(c1)oc1ccccc12 | 0.45% (inactive)
63 | CC1CCN(CCc2nc3cc(NC(=O)Nc4ccccc4)ccc3n2C)CC1 | -2.61% (inactive)
